Assay results taken from PubChem BioAssay (Tox21).
Unmarked numbers belong to inactive results. Results filed as inconclusive are left out. Entries that show only a call come without a potency. Activity calls are given as the source filed them. Unless noted, calls come from the whole dose curve.

Tests used:
[1] = Nuclear factor erythroid 2-related factor 2/antioxidant responsive element (Nrf2/ARE) small molecule agonists: qHTS cell viability counter screen in human keratinocytes (AID 1919968; active = well fitted curve in the direction sought with a large enough effect in the repeat runs; an effect the other way counts as inactive or inconclusive; note: nearly all actives have a fitted effect of over 55% in size; note: potency is the fitted concentration of half-maximal effect)
Summary of the method: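 After a 5 h attachment period, ARE-reporter keratinocytes were dosed with compounds in DMSO and then cultured 23 h at 37 C. Cell viability came from CellTiter-Fluor signal read after a further 1 h.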

[2] = Nuclear factor erythroid 2-related factor 2/antioxidant responsive element (Nrf2/ARE) small molecule agonists: luciferase reporter gene qHTS assay in human keratinocytes (AID 1919969); note: nearly all actives have a fitted effect of over 35% in size; note: potency is the fitted concentration of half-maximal effect
[3] = target: Gonadotropin-releasing hormone receptor (Homo sapiens) (UniProt P30968); assay: Human gonadotropin-releasing hormone receptor (GnRHR) small molecule agonists, calcium flux assay in GnRHR-HEK293 cells (AID 1920063); note: nearly all actives have a fitted effect of over 35% in size
Summary of the method: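 We seeded human GnRHR-expressing HEK293 cells for 18 hours, loaded them with calcium dye for an hour at 37 C, added test compounds, and recorded fluorescence intensity kinetically for three minutes.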

[4] = target: KiSS-1 receptor (Homo sapiens) (UniProt Q969F8); assay: Human kisspeptin (KISS1R) small molecule agonists, calcium flux assay in KISS1R-HEK293 cells (AID 1920064; active = well fitted curve in the direction sought with a large enough effect in the repeat runs; an effect the other way counts as inactive or inconclusive)
Summary of the method: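 Kinetic calcium assay, 1 s sampling over 3 min at Ex/Em 480/540, in HEK293 cells engineered with human KISS1R; compounds delivered in DMSO after 1 h dye loading.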

[5] = G protein-coupled receptor (GPCR) small molecule agonists, calcium flux assay: HEK293 wild type cell line counter screen (AID 1920065)
Summary of the method: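 Calcium-sensitive dye, loaded 1 h at 37 C into cells cultured 18 h, reports compound-evoked calcium release as fluorescence (Ex/Em 480/540), measured over 3 min. Agonist mode; 15-point titrations, triplicate.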

[6] = p53 small molecule agonists, cell-based qHTS assay with human liver microsomes (AID 1963577);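 note: p53 response element beta-lactamase reporter cells with liver microsomes plus NADPH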
Summary of the method: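 With metabolic activation: human liver microsomes (0.5 mg/mL final) plus NADPH (0.5 mg/mL final) added alongside compounds to p53RE-bla cells; 16 h 37 C exposure; beta-lactamase read by LiveBLAzer fluorescence.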

[7] = p53 small molecule agonists, cell-based qHTS assay with rat liver microsomes (AID 1963578)
Summary of the method: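 Metabolic activation by rat liver microsomes and NADPH, each 0.5 mg/mL final, added right after compounds to p53RE-bla reporter cells (4,000/well, plated 5 h earlier). 16 h at 37 C, then LiveBLAzer substrate for 2 h at room temperature in the dark; fluorescence read-out.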

[8] = p53 small molecule agonists, cell-based qHTS assay with human liver microsomes: qHTS cell viability counter screen (AID 1963579); note: nearly all actives have a fitted effect of over 45% in size; note: potency is the fitted concentration of half-maximal effect
Summary of the method: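 Metabolic activation used human liver microsomes and NADPH, both 0.5 mg/mL final, over 16 hours at 37 C on p53RE-bla cells (4,000/well). Cytotoxicity measured by CellTiter-Glo luminescence, 30 min at room temperature.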

[9] = p53 small molecule agonists, cell-based qHTS assay with rat liver microsomes: qHTS cell viability counter screen (AID 1963580); note: nearly all actives have a fitted effect of over 45% in size; note: potency is the fitted concentration of half-maximal effect
Summary of the method: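 In HCT-116 cells carrying a p53 response element-bla reporter, compounds were metabolically activated in situ by rat liver microsomes with NADPH over 16 h. Cell ATP content then served as the cytotoxicity measure.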

[10] = p53 small molecule agonists, cell-based qHTS assay (AID 1963582; active = well fitted activation curve with a large enough effect in the signal ratio in the repeat runs, not every such curve was filed as active; the % refers to the signal ratio)
Summary of the method: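 In this cell-based concentration-response screen, a p53 response element drives beta-lactamase; cells received DMSO-borne compounds after 5 h culture and were incubated a further 16 h before FRET substrate development.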

[11] = target: 5-hydroxytryptamine receptor 2A (Homo sapiens) (UniProt P28223); assay: 5-hydroxytryptamine receptor 2A (HTR2A) small molecule antagonists, cell-based qHTS assay (AID 1963586); note: nearly all actives have a fitted effect of over 45% in size; note: potency is the fitted concentration of half-maximal effect
Summary of the method: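 Antagonist-mode intracellular calcium assay: DOI (4 nM) added after 5 min compound pre-incubation at room temperature to dye-loaded HTR2A-CHO cells. Fluorescence followed for 3 min, sampled every second.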

[12] = target: 5-hydroxytryptamine receptor 2A (Homo sapiens) (UniProt P28223); assay: 5-hydroxytryptamine receptor 2A (HTR2A) small molecule agonists, cell-based qHTS assay (AID 1963587); note: nearly all actives have a fitted effect of over 30% in size; note: potency is the fitted concentration of half-maximal effect
Summary of the method: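 HTR2A-CHO cells, plated 18 h at 37 C/5% CO2, dye-loaded 1 h at 37 C; compounds in DMSO added by pin tool (agonist mode). Intracellular calcium flux read as kinetic fluorescence on FDSS over 2 min at 1 s intervals.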

[13] = target: Muscarinic acetylcholine receptor M1 (Homo sapiens) (UniProt P11229); assay: Cholinergic receptor muscarinic 1 (CHRM1) small molecule antagonists, cell-based qHTS assay (AID 1963588); note: nearly all actives have a fitted effect of over 40% in size; note: potency is the fitted concentration of half-maximal effect
Summary of the method: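 CHRM1-CHO calcium-flux assay, antagonist mode. Cells were seeded 18 h, dye-loaded 1 h at 37 C and given compound for 5 min at RT, then acetylcholine was added at 50nM. FDSS fluorescence was read 3 min; 15 concentrations, three runs.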

[14] = target: Muscarinic acetylcholine receptor M1 (Homo sapiens) (UniProt P11229); assay: Cholinergic receptor muscarinic 1 (CHRM1) small molecule agonists, cell-based qHTS assay (AID 1963589); note: nearly all actives have a fitted effect of over 35% in size
Summary of the method: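 Measures agonist-induced intracellular calcium rise. Stable human CHRM1 CHO line, 1 h dye load at 37 C, compounds from DMSO, kinetic fluorescence read.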

[15] = cAMP Responsive Elements (CRE) small molecule agonists, cell-based qHTS assay (AID 1963590)
Summary of the method: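 A CRE-responsive beta-lactamase reporter in HEK 293T cells was used. Treatment ran 3 h at 37 C; detection used LiveBLAzer B/G FRET substrate for 2 h at room temperature.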

[16] = cAMP Responsive Elements (CRE) small molecule antagonists, cell-based qHTS assay (AID 1963591; active = well fitted inhibition curve with a large enough effect in the signal ratio in the repeat runs, not every such curve was filed as active; the % refers to the signal ratio)
Summary of the method: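 HEK293T cells carrying a CRE-driven beta-lactamase reporter receive compound and NKH477 (0.25 uM final) for 3 h. Fluorescence from LiveBLAzer B/G FRET substrate is read after 2 h at room temperature.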

[17] = target: Beta-2 adrenergic receptor (Homo sapiens) (UniProt P07550); assay: Adrenergic beta2 receptor (ADRB2) small molecule antagonists, cell-based qHTS assay (AID 1963592); note: series mostly up to about 92 µM; nearly all actives have a fitted effect of over 50% in size
Summary of the method: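 Cells (CHO, stable ADRB2 overexpression) incubated 18-20hr at 37C; compounds added from DMSO; agonist mix (1nM isoproterenol, 100uM IBMX, 25uM Ro-20-1724) added; 0.5hr RT; d2-cAMP and anti-cAMP-cryptate added; 1hr RT; 665/615 nm read.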

[18] = target: D(2) dopamine receptor (Homo sapiens) (UniProt P14416); assay: Dopamine D2 receptor (DRD2) small molecule agonists, cell-based qHTS assay (AID 1963594); note: nearly all actives have a fitted effect of over 35% in size
Summary of the method: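 HEK293 cells stably expressing DRD2 were cultured 24 h at 37 C, then given Ro20-1724 (0.1 mM final) and compounds for 10 min at room temperature. NKH477 (200nM) was then added for 30 min. cAMP was read by HTRF.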

[19] = target: D(2) dopamine receptor (Homo sapiens) (UniProt P14416); assay: Dopamine D2 receptor (DRD2) small molecule antagonists, cell-based qHTS assay (AID 1963595; active = well fitted inhibition curve with a large enough effect in the signal ratio in the repeat runs, with a control signal flat; the % refers to the signal ratio)
Summary of the method: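 HEK293 cells stably expressing DRD2 were preincubated with 0.1 mM Ro20-1724, then with compound for 10 min at room temperature. Cells were stimulated with 200 nM NKH477 plus 12 nM quinpirole for 30 min, and cAMP was read by HTRF.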

Sequence of KiSS-1 receptor (Homo sapiens) (Q969F8 whole entry, looked up): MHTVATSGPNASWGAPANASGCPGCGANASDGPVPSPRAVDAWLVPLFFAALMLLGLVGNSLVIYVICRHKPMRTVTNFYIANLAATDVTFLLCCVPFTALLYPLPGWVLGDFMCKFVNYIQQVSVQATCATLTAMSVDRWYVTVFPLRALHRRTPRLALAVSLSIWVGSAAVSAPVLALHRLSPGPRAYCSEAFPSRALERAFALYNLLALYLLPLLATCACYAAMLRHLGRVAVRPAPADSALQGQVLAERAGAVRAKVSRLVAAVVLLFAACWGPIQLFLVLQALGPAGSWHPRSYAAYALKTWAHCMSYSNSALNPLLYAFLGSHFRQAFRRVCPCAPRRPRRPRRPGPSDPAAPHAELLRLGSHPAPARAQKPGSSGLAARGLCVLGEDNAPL
Sequence of Muscarinic acetylcholine receptor M1 (Homo sapiens) (P11229 whole entry, looked up): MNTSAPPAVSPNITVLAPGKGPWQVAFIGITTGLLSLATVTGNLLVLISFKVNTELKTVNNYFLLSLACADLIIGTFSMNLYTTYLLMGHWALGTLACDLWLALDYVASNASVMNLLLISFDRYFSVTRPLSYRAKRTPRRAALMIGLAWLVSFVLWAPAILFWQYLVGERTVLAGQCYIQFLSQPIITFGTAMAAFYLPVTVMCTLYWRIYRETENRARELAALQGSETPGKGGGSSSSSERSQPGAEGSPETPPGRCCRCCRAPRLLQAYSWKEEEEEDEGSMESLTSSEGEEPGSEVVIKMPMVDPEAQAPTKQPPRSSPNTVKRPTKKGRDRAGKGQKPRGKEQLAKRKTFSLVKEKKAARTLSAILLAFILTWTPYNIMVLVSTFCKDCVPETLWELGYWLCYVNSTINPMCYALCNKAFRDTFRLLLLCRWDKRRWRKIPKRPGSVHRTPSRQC
Sequence of 5-hydroxytryptamine receptor 2A (Homo sapiens) (P28223 whole entry, looked up): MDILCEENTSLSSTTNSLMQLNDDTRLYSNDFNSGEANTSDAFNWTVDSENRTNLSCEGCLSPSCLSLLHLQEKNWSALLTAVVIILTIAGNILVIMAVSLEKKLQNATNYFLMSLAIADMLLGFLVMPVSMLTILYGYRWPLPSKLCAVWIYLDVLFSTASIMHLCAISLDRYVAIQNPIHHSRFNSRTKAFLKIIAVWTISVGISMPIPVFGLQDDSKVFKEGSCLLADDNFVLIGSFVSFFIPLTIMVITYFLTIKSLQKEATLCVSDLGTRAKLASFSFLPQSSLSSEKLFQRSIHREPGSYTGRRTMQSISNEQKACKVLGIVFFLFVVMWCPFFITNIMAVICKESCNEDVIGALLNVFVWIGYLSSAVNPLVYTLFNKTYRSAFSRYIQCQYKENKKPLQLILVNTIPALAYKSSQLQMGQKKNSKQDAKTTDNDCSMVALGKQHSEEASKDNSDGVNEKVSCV
Sequence of Gonadotropin-releasing hormone receptor (Homo sapiens) (P30968 whole entry, looked up): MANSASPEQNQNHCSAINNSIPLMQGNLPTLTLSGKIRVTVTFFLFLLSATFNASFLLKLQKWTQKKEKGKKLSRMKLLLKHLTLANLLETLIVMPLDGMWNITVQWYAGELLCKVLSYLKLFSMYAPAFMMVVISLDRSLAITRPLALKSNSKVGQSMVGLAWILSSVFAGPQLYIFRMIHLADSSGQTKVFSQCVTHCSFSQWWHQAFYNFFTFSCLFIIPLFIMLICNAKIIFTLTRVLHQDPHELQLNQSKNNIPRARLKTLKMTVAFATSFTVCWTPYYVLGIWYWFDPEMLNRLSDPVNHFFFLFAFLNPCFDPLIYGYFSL
Sequence of D(2) dopamine receptor (Homo sapiens) (P14416 whole entry, looked up): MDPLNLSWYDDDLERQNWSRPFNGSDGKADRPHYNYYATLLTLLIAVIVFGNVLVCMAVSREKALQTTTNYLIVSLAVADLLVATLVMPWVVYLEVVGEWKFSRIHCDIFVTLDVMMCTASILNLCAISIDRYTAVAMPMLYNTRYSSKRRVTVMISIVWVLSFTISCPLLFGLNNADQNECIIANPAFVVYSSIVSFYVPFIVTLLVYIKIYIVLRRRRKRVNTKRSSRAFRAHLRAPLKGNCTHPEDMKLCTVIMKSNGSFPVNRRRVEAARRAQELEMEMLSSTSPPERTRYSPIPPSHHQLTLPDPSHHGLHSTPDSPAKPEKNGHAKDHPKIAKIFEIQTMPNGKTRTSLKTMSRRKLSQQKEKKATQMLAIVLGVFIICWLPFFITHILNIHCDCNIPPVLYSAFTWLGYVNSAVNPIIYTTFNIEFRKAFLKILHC
Sequence of Beta-2 adrenergic receptor (Homo sapiens) (P07550 whole entry, looked up): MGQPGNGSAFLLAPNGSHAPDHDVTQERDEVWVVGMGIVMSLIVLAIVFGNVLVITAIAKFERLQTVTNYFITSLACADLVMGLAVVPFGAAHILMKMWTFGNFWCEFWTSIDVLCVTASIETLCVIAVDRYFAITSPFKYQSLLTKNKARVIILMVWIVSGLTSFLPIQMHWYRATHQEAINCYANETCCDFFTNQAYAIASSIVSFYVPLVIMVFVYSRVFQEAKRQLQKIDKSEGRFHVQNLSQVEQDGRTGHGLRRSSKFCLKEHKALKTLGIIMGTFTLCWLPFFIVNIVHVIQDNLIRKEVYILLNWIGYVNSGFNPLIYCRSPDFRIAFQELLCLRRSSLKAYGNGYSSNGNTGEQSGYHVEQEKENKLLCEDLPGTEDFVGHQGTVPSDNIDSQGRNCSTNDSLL

Compound	Potency [1]	Potency [2]	Potency [3]	outcome [4]	outcome [5]	Potency [6]	Potency [7]	Potency [8]	Potency [9]	Potency [10]	Potency [11]	Potency [12]	Potency [13]	Potency [14]	Potency [15]	Potency [16]	Potency [17]	Potency [18]	Potency [19]
CN(C)CCOCCN(C)CCO	inactive	inactive	inactive	inactive	inactive	inactive	inactive	inactive	inactive	inactive	inactive	inactive	inactive	inactive	inactive	inactive	inactive	inactive	inactive
CCOC(=O)C(=O)OCC	inactive	inactive	inactive	inactive	inactive	inactive	inactive	inactive	inactive	inactive	inactive	inactive	inactive	inactive	inactive	inactive		inactive	inactive
C=CC(C)(CCC=C(C)C)OC(=O)c1ccccc1 (stereo not drawn)	inactive	24.3 µM (active)	inactive	inactive	inactive	inactive	inactive	inactive	inactive	inactive	inactive	inactive	inactive	inactive	inactive	inactive	inactive	inactive	inactive
C=Cc1ccccc1C=C	inactive	inactive	inactive	inactive	inactive	inactive	inactive	inactive	inactive	inactive	inactive	inactive	inactive	inactive	inactive	inactive		inactive	inactive
O=c1cccccc1O	44.1 µM (active)	24.8 µM (active)	inactive	inactive	inactive	inactive	inactive	inactive	29.4 µM (active)	inactive	inactive	inactive	inactive	inactive	inactive	inactive	inactive	inactive	inactive
O=C(O)c1cccc(Cl)n1	inactive	68.6 µM (active)	inactive	inactive	inactive	inactive	inactive	40.8 µM (active)	inactive	inactive	inactive	inactive	inactive	inactive		inactive	inactive	inactive	inactive
Nc1ccc(NC(=O)c2ccc(N)cc2)cc1	inactive	inactive	inactive	inactive	inactive	inactive	inactive	inactive	inactive	inactive	inactive	inactive	inactive	inactive	inactive	inactive		inactive	inactive
Clc1cc(Cl)c(-c2c(Cl)c(Cl)cc(Cl)c2Cl)cc1Cl	inactive	inactive	inactive	inactive	inactive	inactive	inactive	inactive	inactive	inactive	inactive	inactive	inactive	inactive		inactive	inactive	inactive	inactive
CN(C)c1ccc(CCO)cc1	inactive	27.1 µM (active)	inactive	inactive	inactive	inactive	inactive	inactive	inactive	inactive	inactive	inactive	inactive	inactive		inactive		inactive	inactive
CCN(CC)CCSC(=O)C(c1ccccc1)c1ccccc1	inactive	33.5 µM (active)	inactive	inactive	inactive	inactive	inactive	inactive	inactive	inactive	1.45 µM (active)	3.38 µM (active)	0.0103 µM (active)	inactive			inactive	inactive	
CCCCCCCCCOC(C)=O	inactive	inactive	inactive	inactive	inactive	inactive	inactive	inactive	inactive	inactive	inactive	inactive	inactive	inactive	inactive		inactive	inactive	inactive
COc1cc(OC)nc(NC(=O)NS(=O)(=O)Nc2ccccc2C(=O)N(C)C)n1	inactive	inactive	inactive	inactive	inactive	inactive	inactive	inactive	inactive	inactive	inactive	inactive	inactive	inactive		inactive		inactive	inactive
OC1CCCc2ccccc21 (stereo not drawn)	inactive	inactive	inactive	inactive	inactive	inactive	inactive	inactive	inactive	inactive	inactive	inactive	inactive	inactive	inactive	inactive	inactive	inactive	inactive
C=CC(=O)OCCOCCOCC	inactive	inactive	inactive	inactive	inactive	inactive	inactive	inactive	inactive	inactive	inactive	inactive	inactive	inactive	inactive	inactive	inactive	inactive	inactive
